Compounds without any hit were thinned out: in the full panel of roughly 83,000, 20% have a hit.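 Plates (96-well) were seeded with cells, treated with compound at one concentration, and incubated for 48 hours before percent growth was determined.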 Values without a mark were called inactive. Calls of active or inactive are those of the source. How the source made its calls: active means growth percent below 10; inactive means the rest.
What was measured:
Assay in all cases: NCI-60 one-dose screen, 48 h (100 = growth as untreated, 0 = no growth, -100 = all killed)
Conditions in all cases: 10 µM
SK-MEL-2 melanoma = system: SK-MEL-2 melanoma
EKVX NSCLC = system: EKVX NSCLC
SN12C renal = system: SN12C renal
UO-31 renal = system: UO-31 renal
TK-10 renal = system: TK-10 renal
ACHN renal = system: ACHN renal
CAKI-1 renal = system: CAKI-1 renal
A498 renal = system: A498 renal
MOLT-4 leukemia = system: MOLT-4 leukemia
CCRF-CEM leukemia = system: CCRF-CEM leukemia

SMILES	growth (SK-MEL-2 melanoma)	growth (EKVX NSCLC)	growth (SN12C renal)	growth (UO-31 renal)	growth (TK-10 renal)	growth (ACHN renal)	growth (CAKI-1 renal)	growth (A498 renal)	growth (MOLT-4 leukemia)	growth (CCRF-CEM leukemia) [%]
CCn1c(SCCc2ccccc2)nnc1-c1nn(-c2ccc(Cl)cc2Cl)c(-c2ccc(Cl)cc2)c1C	53.8%	52.6%	70.3%	53.5%	75.3%	61%	64.4%	96.6%	41.6%	–
COc1ccc(-c2cc(-c3ccc(OC)c(OC)c3)nc(SCCCC(=O)NO)n2)cc1	-5.66% (active)	-15.3% (active)	5.59% (active)	-74.3% (active)	-0.0305% (active)	-24.9% (active)	-29.2% (active)	-32.4% (active)	7.15% (active)	–
O=C(O)c1cn(C2CC2)c2cc(N3CCN(C(=O)c4cc(-c5ccc(Cl)cc5)nc5ccccc45)CC3)c(F)cc2c1=O	101%	85.5%	90.9%	35.8%	113%	87.3%	60.2%	74.2%	82.1%	–
COc1cc(-c2csc(NC(=O)Nc3ccc(Cl)c(C(F)(F)F)c3)n2)cc(OC)c1OC	-14.3% (active)	2.12% (active)	-11.3% (active)	-1.04% (active)	-4.34% (active)	-8.21% (active)	6.78% (active)	-15.7% (active)	2.65% (active)	–
O=C(O)c1ccc(-n2cc(CNc3ccc(Cl)cc3)c(-c3ccccc3)n2)cc1	78.5%	78.1%	94.9%	82.4%	91.7%	79.5%	88.8%	91.4%	82.4%	–
Cc1ccc(/C=C2/C(=O)N(C)c3ccc(S(=O)(=O)Nc4ccc(C(C)(C)C)cc4)cc32)s1	94.3%	103%	78.9%	73.4%	90.9%	56%	45%	90.8%	73.3%	–
CC(C)(C)OC(=O)N1CCc2c(sc3ncnc(N/N=C/c4cccc(Br)c4)c23)C1	76.1%	26.3%	50.9%	21%	56.3%	33.9%	31.4%	72.7%	18%	–
COc1ccc(-c2cc(-c3ccc(Cl)cc3)nc(SCCCC(=O)NO)n2)cc1OC	13.3%	-13.8% (active)	6.47% (active)	-53.2% (active)	17.8%	-19.7% (active)	-5.05% (active)	-40.1% (active)	9.38% (active)	–
Nc1ccn(Cc2nnc(CCC(=O)c3nc4ccccc4[nH]3)o2)c(=O)n1	100%	84.1%	87.1%	44.2%	100%	87%	82.8%	61.7%	8.54% (active)	–
CC(C)c1cc(N=O)cc(C(C)C)c1O	107%	105%	94.2%	90.2%	115%	98.6%	95.2%	108%	89.1%	101
COc1cc(C(=O)/C(C)=C/c2c[nH]c3ccccc23)cc(OC)c1OC	28.7%	33.5%	26.3%	48.8%	62.3%	28.1%	34.1%	24.8%	17.5%	–
COc1ccc(/C=C/c2nnc(/C=C/c3ccc(OC)c(OC)c3)o2)cc1OC	20.3%	36.9%	22.1%	37.4%	45.5%	45.4%	51.4%	31.4%	20.3%	–
